From PubChem BioAssay (Tox21)
Records with an inconclusive call do not appear. Active and inactive are the calls of the source. Unless noted, the call rests on the fitted dose curve; in most records, active means well fitted curve in the direction sought with a large enough effect in the repeat runs; inconclusive means weak or mixed curves; inactive means no such curve, though single readings can be large; an effect the other way counts as inactive or inconclusive.

Key:
[1] = qHTS assay for small molecule agonists of the p53 signaling pathway (AID 651631; calls by dose curve; further: nearly all actives have a fitted effect of over 15% in size)
Method in brief: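 Beta-lactamase reporter activity under p53 response elements was quantified in HCT-116 cells by FRET fluorescence, following 16 h incubation with test compounds at 37 °C and 2 h substrate development at room temperature.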

[2] = qHTS assay for small molecules that induce genotoxicity in human embryonic kidney cells expressing luciferase-tagged ATAD5 (AID 651632); further: nearly all actives have a fitted effect of over 15% in size
Method in brief: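 Increased luciferase signal from ATAD5-tagged reporter cells indicates DNA-damage-driven ATAD5 induction. HEK293T cells are treated for 16 hr at 37C before detection with Amplite.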

[3] = qHTS assay for small molecule agonists of the p53 signaling pathway - cell viability (AID 651633; calls by dose curve;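 further: p53RE-bla HCT reporter cells with a stable beta-lactamase p53 reporter; series mostly up to about 83 µM; nearly all actives have a fitted effect of over 30% in size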)
Method in brief: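 p53RE-bla cells were treated with compound for 16 hours at 37 C. Cytotoxicity was then measured as CellTiter-Glo luminescence after 30 min at room temperature.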

[4] = qHTS assay for small molecules that induce genotoxicity in human embryonic kidney cells expressing luciferase-tagged ATAD5 - cell viability (AID 651634; calls by dose curve; further: nearly all actives have a fitted effect of over 25% in size)
Method in brief: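 Cytotoxicity counterscreen in HEK293T cells bearing an ATAD5-luciferase reporter: live-cell protease activity measured by CellTiter-Fluor fluorescence after 15.5 hr compound exposure.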

[5] = qHTS assay for small molecule disruptors of the mitochondrial membrane potential - cell viability (AID 720634; calls by dose curve;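 further: human HepG2 liver cancer cells; series mostly up to about 83 µM; nearly all actives have a fitted effect of over 20% in size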)
Method in brief: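 After overnight attachment at 37 C, HepG2 cells received compound or DMSO vehicle for 1 hr. Viability is then taken from ATP-driven luminescence following a 30 min room-temperature CellTiter-Glo step.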

[6] = qHTS assay to test for compound auto fluorescence at 590 nm (red) in HepG2 cells (AID 720674)
Method in brief: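 Fluorescence at 590 nm emission following 540 nm excitation was recorded from HepG2 wells one hour after compound transfer, with DMSO-only wells as vehicle and Rose Bengal sodium equivalency as the scale.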

[7] = qHTS assay to test for compound auto fluorescence at 535 nm (green) in HepG2 cells (AID 720675)
[8] = qHTS assay to test for compound auto fluorescence at 460 nm (blue) in HEK293 cells (AID 720678)
Method in brief: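 Cells were seeded and left to adhere for 4-5 hr at 37C. Compounds were then pin-transferred. After an overnight incubation at 37C under 5% CO2, intrinsic fluorescence at 405/460 nm was measured and referenced to triamterene.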

[9] = qHTS assay to test for compound auto fluorescence at 590 nm (red) in HEK293 cells (AID 720679)
Method in brief: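 Each well held 2,000 HEK293 cells in medium containing 10% dialyzed FBS. Following 4-5 hr attachment at 37C, 23 nL test compound or DMSO was added; plates sat overnight, and red fluorescence (540/590nm) was recorded.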

[10] = qHTS assay to test for compound auto fluorescence at 535 nm (green) in HEK293 cells (AID 720680)
[11] = qHTS assay to test for compound auto fluorescence at 460 nm (blue) in HEK293 cell free culture (AID 720681)
Method in brief: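 Compounds were added to cell-free DMEM with 10% FBS and fluorescence read directly. The blue channel used 405 nm excitation and 460 nm emission, with triamterene as the reference fluorophore.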

[12] = qHTS assay to test for compound auto fluorescence at 535 nm (green) in HEK293 cell free culture (AID 720682)
Method in brief: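 Each library compound, or DMSO control, is added by pintool to medium alone, comprising DMEM and 10% FBS. Emission at 535 nm following 485 nm excitation is quantified against fluorescein.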

[13] = qHTS assay to test for compound auto fluorescence at 590 nm (red) in HEK293 cell free culture (AID 720683)
Method in brief: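 Cell-free wells of DMEM with 10% FBS received compound, and intrinsic fluorescence was read at excitation/emission 540/590 nm. Values expressed as equivalence to Rose Bengal sodium.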

[14] = qHTS assay to test for compound auto fluorescence at 590 nm (red) in HepG2 cell free culture (AID 720684)
Method in brief: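 Compounds are added to culture medium (MEM, 10% FBS) lacking cells, then fluorescence is read at excitation 540 nm, emission 590 nm, with Rose Bengal sodium as the equivalency standard.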

[15] = qHTS assay to test for compound auto fluorescence at 460 nm (blue) in HepG2 cell free culture (AID 720685)
Method in brief: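 Compound (23 nL) or DMSO pinned into cell-free MEM with 10% FBS; blue fluorescence read at 405/460 nm excitation/emission, expressed as auto-fluorescence equivalency to triamterene.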

[16] = qHTS assay to test for compound auto fluorescence at 535 nm (green) in HepG2 cell free culture (AID 720686)
[17] = target: Glucocorticoid receptor (Homo sapiens) (UniProt P04150); test: qHTS assay to identify small molecule agonists of the glucocorticoid receptor (GR) signaling pathway (AID 720691; active means well fitted activation curve with a large enough effect in the signal ratio in the repeat runs, not every such curve was filed as active; the % refers to the signal ratio)
Method in brief: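 Agonist mode in a HeLa line carrying a GRE-controlled beta-lactamase reporter. Compounds act for 18 h at 37 C before a 2 h room-temperature FRET substrate step and fluorescence reading.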

[18] = target: Glucocorticoid receptor (Homo sapiens) (UniProt P04150); test: qHTS assay to identify small molecule antagonists of the glucocorticoid receptor (GR) signaling pathway (AID 720692; active means well fitted inhibition curve with a large enough effect in the signal ratio in the repeat runs, not every such curve was filed as active; the % refers to the signal ratio)
Method in brief: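 Cells plated, rested 4 h at 37 C/5% CO2; compounds in DMSO pin-transferred; dexamethasone added to 5 nM final; 18 h at 37 C; B/G FRET substrate added, 2 h room temperature; fluorescence measured.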

[19] = qHTS assay to test for compound auto fluorescence at 460 nm (blue) in HepG2 cells (AID 720687)
Method in brief: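 HepG2 cells in MEM with 10% FBS, attached overnight at 37 C, were exposed to compound or DMSO for 1 hr at 37 C, 5% CO2. Blue fluorescence was read at 405/460 nm, with triamterene as reference fluorophore.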
On the % scale 0 is the no-effect control and ±100 the full control effect.

Sequence of Glucocorticoid receptor (Homo sapiens) (P04150 whole entry, looked up): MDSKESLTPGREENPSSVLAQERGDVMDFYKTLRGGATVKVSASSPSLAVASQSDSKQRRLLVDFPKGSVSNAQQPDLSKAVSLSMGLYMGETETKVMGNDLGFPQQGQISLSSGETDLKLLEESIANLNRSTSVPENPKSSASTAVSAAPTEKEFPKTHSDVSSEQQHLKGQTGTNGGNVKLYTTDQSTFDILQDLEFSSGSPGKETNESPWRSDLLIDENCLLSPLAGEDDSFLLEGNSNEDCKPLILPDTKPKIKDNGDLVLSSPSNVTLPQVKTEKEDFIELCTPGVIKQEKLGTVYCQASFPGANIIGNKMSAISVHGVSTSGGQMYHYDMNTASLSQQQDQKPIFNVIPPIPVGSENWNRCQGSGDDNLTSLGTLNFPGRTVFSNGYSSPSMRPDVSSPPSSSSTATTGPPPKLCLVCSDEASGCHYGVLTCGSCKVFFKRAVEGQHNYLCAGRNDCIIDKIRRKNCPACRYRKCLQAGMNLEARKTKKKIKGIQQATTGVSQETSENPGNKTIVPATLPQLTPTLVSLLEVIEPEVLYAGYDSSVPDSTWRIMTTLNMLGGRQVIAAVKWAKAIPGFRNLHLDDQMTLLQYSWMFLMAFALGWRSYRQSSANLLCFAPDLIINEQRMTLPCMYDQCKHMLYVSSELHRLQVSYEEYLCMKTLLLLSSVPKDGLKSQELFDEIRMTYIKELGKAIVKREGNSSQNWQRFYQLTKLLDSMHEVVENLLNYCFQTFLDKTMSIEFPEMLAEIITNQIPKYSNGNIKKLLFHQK

CCCCOCCOC(=O)COc1nc(Cl)c(Cl)cc1Cl
inactive: outcome [1] | Potency [2] | outcome [3] | Potency [4] | outcome [5] | outcome [6] | outcome [7] | outcome [8] | outcome [9] | outcome [10] | outcome [11] | outcome [12] | outcome [13] | outcome [14] | outcome [15] | outcome [16] | Potency [17]

N[C@@H](CCC(=O)Nc1ccc([N+](=O)[O-])cc1)C(=O)O
inactive: outcome [1] | Potency [2] | outcome [3] | Potency [4] | outcome [5] | outcome [6] | outcome [7] | outcome [8] | outcome [9] | outcome [10] | outcome [11] | outcome [13] | outcome [14] | outcome [15] | Potency [17] | outcome [18]

Cc1ccccc1N=O
inactive: outcome [1] | Potency [2] | outcome [3] | Potency [4] | outcome [5] | outcome [6] | outcome [7] | outcome [8] | outcome [9] | outcome [10] | outcome [11] | outcome [12] | outcome [13] | outcome [14] | outcome [15] | outcome [19] | Potency [17]

CC1COc2ccccc2N1 (stereo not given)
inactive: outcome [1] | Potency [2] | outcome [3] | Potency [4] | outcome [5] | outcome [6] | outcome [8] | outcome [9] | outcome [10] | outcome [11] | outcome [12] | outcome [13] | outcome [14] | outcome [15] | outcome [16] | outcome [19] | Potency [17] | outcome [18]

CCCCCCCC/C=C\CCCCCCCC(=O)OCCCC
inactive: outcome [1] | Potency [2] | outcome [3] | Potency [4] | outcome [5] | fluorescence, relative to Rose Bengal [6] 0.139% [at 18.6 µM] | fluorescence, % of fluorescein control [7] -0.0204% [at 18.6 µM] | fluorescence, % of triamterene [8] -0.0584% [at 18.6 µM] | fluorescence, % of fluorescent control [9] 0.3% [at 18.6 µM] | fluorescence, % of fluorescein [10] 0.0126% [at 18.6 µM] | fluorescence, % of fluorescent control [11] -0.0858% [at 18.6 µM] | activity change [12] -0.0648% [at 18.6 µM] | fluorescence, % of fluorescent control [13] 0.213% [at 18.6 µM] | fluorescence, % of Rose Bengal [14] 0.134% [at 18.6 µM] | fluorescence, % of fluorescent control [15] -0.0292% [at 18.6 µM] | fluorescence, % of fluorescein control [16] -0.0278% [at 18.6 µM] | fluorescence, % of fluorescent control [19] -0.0041% [at 18.6 µM] | Potency [17]

C[C@H](N)[C@H](O)c1cccc(O)c1
inactive: outcome [1] | Potency [2] | outcome [3] | Potency [4] | outcome [5] | fluorescence, relative to Rose Bengal [6] 0.285% [at 18.6 µM] | fluorescence, % of fluorescein control [7] 0.0051% [at 18.6 µM] | fluorescence, % of triamterene [8] 2.14% [at 18.6 µM] | fluorescence, % of fluorescent control [9] -0.0013% [at 18.6 µM] | fluorescence, % of fluorescein [10] 0.0113% [at 18.6 µM] | fluorescence, % of fluorescent control [11] 2.08% [at 18.6 µM] | activity change [12] 0.048% [at 18.6 µM] | fluorescence, % of fluorescent control [13] 0.0224% [at 18.6 µM] | fluorescence, % of Rose Bengal [14] -0.249% [at 18.6 µM] | fluorescence, % of fluorescent control [15] 1.92% [at 18.6 µM] | fluorescence, % of fluorescein control [16] 0.027% [at 18.6 µM] | fluorescence, % of fluorescent control [19] 1.56% [at 18.6 µM] | Potency [17]

CCCCCCCCC(=O)Cl
inactive: outcome [1] | Potency [2] | outcome [3] | Potency [4] | outcome [5] | outcome [6] | outcome [8] | outcome [9] | outcome [10] | outcome [11] | outcome [12] | outcome [13] | outcome [14] | outcome [15] | outcome [16] | outcome [19]
